# POLB inh = blocks human DNA polymerase beta activity; P06746; Pol beta primer extension/strand displacement, fluorescence kinetic; Potency, µM (top dose mostly 114 µM), inactives show at the highest dose activity change, negative = inhibition, most hits filed as inhibitors; hit rate 1.3% among 340,000; further: potency means the concentration at half of the fitted maximal effect; on the % scale 0 is the no-effect control and ±100 the full control effect
#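 Enzyme-only controls used 10 nM Pol beta; buffer lacking enzyme served as negative control. Compound preincubated 15 min, then 50 nM substrate added; 0 and 10 min reads at room temperature.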
# Pol eta inh-1 = inhibitors of human DNA polymerase eta. hit rate 1.2% among 390,000. recombinant Pol eta, fluorescent DNA replication assay. Q9Y253. AID 588591. Potency, µM (highest dose often 114 µM), inactives show at the top dose activity change, negative = inhibition, hits mostly inhibitors; further: potency means the concentration at half of the fitted maximal effect; on the % scale 0 is the no-effect control and ±100 the full control effect
#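 Pol eta at 10 nM preincubated with compounds 15 min at room temperature; reaction started with fluorescent substrate (50 nM final) and read kinetically at 0 and 10 min.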
# PI5P4K alpha inh = inhibitors of human PI5P4K alpha | P48426 | PI5P4Kalpha enzyme, ADP-Glo luminescence, 60 min; active compounds read low | max response, % | hit rate 1.2% among 330,000 | AID 652105; active means max response of -50% or lower; inconclusive means between -30% and -50%; inactive means -30% or higher; further: value at the top dose of about 77 µM; on the % scale 0 is the no-effect control and ±100 the full control effect
#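 Enzyme plus substrate dispensed, test compounds pinned in, then ATP (5 microM final) added. After 60 min at RT, ADP-Glo reagent 1 for 45 min and reagent 2 for 30 min preceded luminescence imaging.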
# WRN helicase inh-1 = WRN helicase (human) inhibition; Q14191; WRN helicase unwinding, fluorescent forked duplex, kinetic; Potency, µM (titrated, usually from 114 µM), inactives show at the top dose activity change, negative = inhibition, actives largely listed as inhibitors; hit rate 0.46% among 360,000; further: potency means the concentration at half of the fitted maximal effect; on the % scale 0 is the no-effect control and ±100 the full control effect; nearly all actives have a fitted effect of over 55% in size
# Target sequence (Q14191 whole entry, looked up): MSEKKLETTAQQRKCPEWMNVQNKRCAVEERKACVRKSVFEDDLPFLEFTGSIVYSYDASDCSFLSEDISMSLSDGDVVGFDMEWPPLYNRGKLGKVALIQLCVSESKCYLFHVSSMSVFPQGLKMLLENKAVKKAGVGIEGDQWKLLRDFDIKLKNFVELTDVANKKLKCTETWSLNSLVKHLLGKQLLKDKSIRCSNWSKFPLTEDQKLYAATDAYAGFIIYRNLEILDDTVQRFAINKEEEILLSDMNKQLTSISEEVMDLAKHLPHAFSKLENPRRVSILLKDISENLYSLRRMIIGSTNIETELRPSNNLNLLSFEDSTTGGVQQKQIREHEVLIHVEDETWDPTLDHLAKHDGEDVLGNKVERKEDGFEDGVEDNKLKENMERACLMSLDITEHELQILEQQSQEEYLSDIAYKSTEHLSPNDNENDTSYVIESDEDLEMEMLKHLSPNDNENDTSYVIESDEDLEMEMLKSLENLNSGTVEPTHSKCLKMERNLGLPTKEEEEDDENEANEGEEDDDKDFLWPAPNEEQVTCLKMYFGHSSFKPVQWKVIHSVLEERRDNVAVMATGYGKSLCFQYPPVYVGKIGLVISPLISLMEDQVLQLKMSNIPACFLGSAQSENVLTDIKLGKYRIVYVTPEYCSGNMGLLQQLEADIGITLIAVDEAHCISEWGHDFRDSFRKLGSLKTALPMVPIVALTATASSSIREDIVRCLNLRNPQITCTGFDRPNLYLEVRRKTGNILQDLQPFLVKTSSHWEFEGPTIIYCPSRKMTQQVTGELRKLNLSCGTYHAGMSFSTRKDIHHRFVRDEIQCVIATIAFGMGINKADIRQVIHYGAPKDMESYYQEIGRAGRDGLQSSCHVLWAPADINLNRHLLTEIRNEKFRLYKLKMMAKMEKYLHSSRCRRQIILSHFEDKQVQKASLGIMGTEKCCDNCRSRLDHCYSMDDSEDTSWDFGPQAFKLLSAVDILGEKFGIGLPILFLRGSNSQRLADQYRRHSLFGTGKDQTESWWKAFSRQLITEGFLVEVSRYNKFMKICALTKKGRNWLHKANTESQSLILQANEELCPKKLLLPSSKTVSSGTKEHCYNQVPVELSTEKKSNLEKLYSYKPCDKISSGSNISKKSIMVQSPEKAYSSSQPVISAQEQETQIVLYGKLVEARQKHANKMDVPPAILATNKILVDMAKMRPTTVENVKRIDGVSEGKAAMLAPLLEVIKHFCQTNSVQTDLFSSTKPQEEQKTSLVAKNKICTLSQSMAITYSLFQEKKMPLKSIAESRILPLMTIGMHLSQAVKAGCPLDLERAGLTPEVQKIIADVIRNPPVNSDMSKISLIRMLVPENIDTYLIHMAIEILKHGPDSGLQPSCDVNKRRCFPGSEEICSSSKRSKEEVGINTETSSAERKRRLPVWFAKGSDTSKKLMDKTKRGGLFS
#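 Enzyme (20 nM final) and test compound sit together 15 min at room temperature before substrate addition. Substrate is a single-forked duplex oligonucleotide (100 nM) labelled with fluorophore and quencher, with 2 mM ATP; helicase unwinding raises red fluorescence, read kinetically.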
# POLI inh = DNA polymerase iota (human) inhibition | Q9UNA4 | Pol iota fluorescent replication assay, 10 min | Potency, µM (series often up to 115 µM), inactives show at the top dose activity, negative = inhibition, usual class: inhibitors | hit rate 1% among 390,000; further: potency means the concentration at half of the fitted maximal effect
#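 Pol iota at 10 nM preincubated 15 min with compounds at room temperature; reaction started with fluorescent substrate, 50 nM final. Fluorescence read kinetically at 0 and 10 min; buffer-only wells as negative control.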
# Pol kappa inh-1 = blocks human DNA polymerase kappa activity; Potency, µM (top dose mostly 107 µM), for inactives: top-dose activity, negative = inhibition, usual class: inhibitors; hit rate 0.53% among 400,000; purified Pol kappa, fluorescent DNA synthesis assay, 10 min; further: potency means the concentration at half of the fitted maximal effect; on the % scale 0 is the no-effect control and ±100 the full control effect
#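 10 nM Pol kappa preincubated 15 min at room temperature with compounds, then reaction started with substrate at 50 nM final. Fluorescence read kinetically at 0 and 10 min; buffer-only wells served as negative control.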
# TbPGK inh = validation of Trypanosoma brucei phosphoglycerate kinase inhibitors. shares compounds with Pol kappa inh-1. TbPGK coupled GAPDH assay, Kinase-Glo luminescence. Potency, µM (top dose mostly 57.5 µM), for inactives: at the top dose activity change, negative = inhibition, hits mostly inhibitors. hit rate 79% among 500; further: potency means the concentration at half of the fitted maximal effect; on the % scale 0 is the no-effect control and ±100 the full control effect; nearly all actives have a fitted effect of over 65% in size
# POLI cherry-pick = Confirm cherry-picked inhibitors of human polymerase iota. shares compounds with Pol kappa inh-1. Pol iota primer extension, TAMRA/BHQ fluorescence. Potency, µM, actives largely listed as inhibitors. hit rate 77% among 1,500. AID 720496; further: potency means the concentration at half of the fitted maximal effect
# Pol kappa inh-2 = confirmation of human DNA polymerase kappa inhibitors | purified Pol-kappa, fluorescent strand-displacement substrate | hit rate 76% among 920 | Potency, µM, hits mostly inhibitors | shares compounds with Pol eta inh-1; further: potency means the concentration at half of the fitted maximal effect
# Pol eta inh-2 = confirmation of human DNA polymerase eta inhibitors | Pol eta primer extension, TAMRA/BHQ fluorescence, 10 min | hit rate 64% among 2,600 | Potency, µM, usual class: inhibitors | AID 720502 | shares compounds with Pol eta inh-1; further: potency means the concentration at half of the fitted maximal effect
# WRN helicase inh-2 = WRN helicase inhibition, cherry-pick retest. shares compounds with WRN helicase inh-1. WRN helicase DNA unwinding, fluorescence kinetic. Potency, µM (titrated, usually from 57.1 µM), for the others: at the highest dose activity, negative = inhibition, hits mostly inhibitors. hit rate 63% among 610. AID 720497; further: potency means the concentration at half of the fitted maximal effect; nearly all actives have a fitted effect of over 65% in size
# TO DNA binding = DNA binding via thiazole orange displacement; Potency, µM (highest dose often 57.1 µM), inactives show at the highest dose activity change, negative = inhibition, most hits filed as inhibitors; hit rate 10% among 610; shares compounds with WRN helicase inh-1; thiazole orange DNA binding displacement, fluorescence; AID 720499;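 further: drop in dye fluorescence marks compound binding to DNA; potency means the concentration at half of the fitted maximal effect; on the % scale 0 is the no-effect control and ±100 the full control effect; nearly all actives have a fitted effect of over 60% in size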
# BLM counter = counter-screen for WRN helicase inhibitors: human BLM helicase inhibition. shares compounds with WRN helicase inh-1. Recombinant BLM helicase DNA unwinding, red fluorescence. Potency, µM (doses to about 57.1 µM), for the others: top-dose activity change, negative = inhibition, actives largely listed as inhibitors. hit rate 60% among 610; further: potency means the concentration at half of the fitted maximal effect; nearly all actives have a fitted effect of over 60% in size
# The depositor's hits bear a star; i = inactive; ? = inconclusive; . = not tested or not shown. This is a sample that favours compounds with a hit; in the whole collection about 2.8% have one here. Unless noted, the call rests on the fitted dose curve; in most records, active means well fitted curve in the direction sought with a large enough effect; inconclusive means small, poorly fitted or top-dose-only effect, or another doubt; inactive means no such curve, though single readings can be large; an effect the other way counts as inactive or inconclusive.
SMILES,POLB inh,Pol eta inh-1,PI5P4K alpha inh,WRN helicase inh-1,POLI inh,Pol kappa inh-1,POLI cherry-pick,Pol kappa inh-2,Pol eta inh-2,WRN helicase inh-2,TO DNA binding,BLM counter,others
COc1cc2c(cc1NC(=O)CSc1nc3ccccc3[nH]1)oc1ccccc12,5.1%,50.1µM*,.,?,44.7µM*,?,42.3*,.,42.6*,-22.7%,24.7%,?,
CN1/C(=C\C=C2/C(=O)Oc3ccccc3C2=O)C(C)(C)c2ccccc21,44.7µM*,89.1µM*,-3.8,26.7µM*,-10.9%,?,75.2*,23.8*,53.6*,15.2µM*,.,i,
N#CNC(=O)c1ccc(-n2cccc2/C=C2\NC(=O)N(CC(=O)Nc3ccc(Cl)cc3)C2=O)cc1,.,.,.,.,.,.,6.7*,4.74*,?,4.29µM*,?,0.961µM*,
Cc1cc(Br)ccc1N=C1NC(=O)CS1,1.2%,-9.5%,0.6,10.1%,32.4%,5.6%,.,.,.,.,.,.,
O=C(CSc1nccc(=O)[nH]1)N1CCN(c2ccccc2)CC1,22.2%,2.0%,?,-7.8%,-14.8%,1.2%,.,.,.,.,.,.,
FC(F)(F)c1cccc(Nc2c3c(nc4ccc(Cl)cc24)CCC3)c1,-11.5%,-20.9%,.,.,-14.1%,-1.2%,.,.,.,.,.,.,
N#C/C(=C\c1ccc(-c2cc(Cl)ccc2Cl)o1)C(=O)Nc1ccccc1C(=O)O,?,39.8µM*,.,.,?,?,75.2*,10.6*,?,17.1µM*,10.8µM*,3.04µM*,
Cc1cc(=O)[nH]c(SCC(=O)NCc2ccco2)n1,12.6µM*,3.16µM*,-22.2,18.9µM*,8.91µM*,35.5µM*,29.9*,.,19*,?,-4.8%,21.5µM*,
Cc1cccc(N=C2NC(=O)/C(=C/C=C/c3ccco3)S2)c1C,2.51µM*,1.78µM*,-79.8*,31.6µM*,3.55µM*,14.1µM*,67*,.,26.9*,15.2µM*,27.1µM*,8.57µM*,
CC(=O)Nc1ccc2nc3c(=O)[nH]c(=O)[nH]c3nc2c1,28.2µM*,.,.,.,8.91µM*,28.2µM*,11.9*,2.38*,16.9*,3.83µM*,29.4%,1.36µM*,
Cc1ccnc(NS(=O)(=O)c2ccc(NC(=O)C34CC5CC(CC(C5)C3)C4)cc2)n1,-1.3%,10.4%,-1.0,0.6%,6.8%,-7.6%,.,.,.,.,.,.,
Cc1ccc(S(=O)(=O)c2cn(Cc3ccccc3)c3cc(N4CCOCC4)c(F)cc3c2=O)cc1,8.6%,-21.1%,.,.,21.4%,-4.9%,.,.,.,.,.,.,

# Compound activity (PubChem)
